Test results from PubChem BioAssay AID720697 (Broad Institute, 2013).
Results with a measured potency or affinity are listed apart. Inconclusive results are not listed. Active and inactive are the calls of the source.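 Rule for the calls: active = signal loss with fitted half-maximal concentration at or below twice the top valid tested dose in every test run; inconclusive = runs disagree, flat 30 to 70% signal loss, or poor fit; inactive = all runs flat, opposite direction, or potency beyond limit.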

Test: general mammalian cell viability loss – inhibitor set, cherry-pick, set 2, cytotoxicity control for miR-122 modulator project, dose response (AID 720697)

SMILES | outcome
CNC(=O)C[C@H]1CC[C@H]2[C@H](COc3ccc(NC(=O)c4cccc(OC)c4)cc3C(=O)N2C)O1 | inactive
CC(C)NC(=O)N1C[C@@H]2[C@H](c3ccccc31)[C@H](CO)N2Cc1ccccc1 | inactive
NC(=O)c1cn(-c2ccccc2)nc1-c1cc2ccccc2oc1=O | inactive
COc1ccc(NC(=O)COC(=O)CCCc2c[nH]c3ccccc23)cc1 | inactive
Cc1onc(-c2ccccc2)c1C(=O)NCc1ccccn1 | inactive
Cc1cccc(NC(=O)Nc2ccc3c(c2)C(=O)N(C)[C@@H]2CC[C@@H](CC(=O)NCc4ccccc4Cl)O[C@H]2CO3)c1 | inactive
Cc1cccc(NC(=O)C[C@H]2CC[C@H]3[C@@H](COc4ccc(NC(=O)NC(C)C)cc4C(=O)N3C)O2)c1 | inactive
COc1cccc(NC(=O)N2[C@H](CO)[C@@H](c3ccccc3)[C@H]2CNCC(C)C)c1 | inactive
CC1(C)CC(=O)c2cnc(NC(=O)c3ccco3)nc2C1 | inactive
CN1C(=O)c2cc(NC(=O)c3cccc(F)c3)ccc2OC[C@@H]2O[C@H](CC(=O)Nc3ccccc3)CC[C@H]21 | inactive
CNC(=O)C[C@@H]1CC[C@@H]2[C@@H](COc3ccc(NC(=O)c4cccc(OC)c4)cc3C(=O)N2C)O1 | inactive
COC(=O)C[C@H]1CC[C@H]2[C@H](COc3ccc(NC(=O)c4cccc(F)c4)cc3C(=O)N2C)O1 | inactive
Cc1cnc(NC(=O)c2cc3c(C)nn(-c4ccccc4)c3s2)s1 | inactive
CO[C@H]1CN(C)C(=O)c2cc(NC(=O)c3cccc(Oc4ccccc4)c3)ccc2OC[C@@H](C)NC[C@H]1C | inactive
